TDP1 cell CPT – DT40-hTDP1 cell growth loss with CPT. AID 686979. chicken DT40 Tdp1-/-;hTDP1 cells + 20 nM CPT, ATP luminescence, 48 h. Potency, µM (series often up to 46.2 µM), for the others: at the top dose activity change, negative = growth inhibition, hits mostly inhibitors. actives 12% (n = 420,000); further: potency means the concentration at half of the fitted maximal effect; nearly all actives have a fitted effect of over 55% in size
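Chicken DT40 Tdp1-/- cells stably complemented with human TDP1 were seeded at 400 cells/well in medium containing 20 nM camptothecin, exposed to pin-transferred compounds, and grown at 37 °C for at least 48 hr. Viability was read as ATP luminescence.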
IL-1B inflam inh – inhibitors of inflammasome signaling (IL-1 beta secretion) | THP-1 LPS/ATP IL-1B secretion, AlphaLISA, 16 h; active compounds read low | activity change, % at 57.5 µM | actives 4.7% (n = 360,000) | AID 743279; in the data active means activity change below about -50%; inconclusive means mostly about -30% to -49%
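THP-1 cells pretreated 1 hr with compounds (up to 57.5 uM final), then stimulated with LPS (250 ng/mL final) plus ATP (1.25 mM final); secreted IL-1B measured by AlphaLISA after 16 hr, decreased signal indicating inhibition.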
RORgamma inh – ROR gamma (mouse) transcription inhibition; P51450; AID 2551; actives 5.4% (n = 310,000); Potency, µM (top dose mostly 53.6 µM), for the others: at the top dose activity change, negative = inhibition, most hits filed as inhibitors; Drosophila S2 Gal4-RORgamma UAS-luciferase reporter, 20 h; further: potency means the concentration at half of the fitted maximal effect; nearly all actives have a fitted effect of over 60% in size
Target sequence (P51450 whole entry, looked up, the tested form may be a part): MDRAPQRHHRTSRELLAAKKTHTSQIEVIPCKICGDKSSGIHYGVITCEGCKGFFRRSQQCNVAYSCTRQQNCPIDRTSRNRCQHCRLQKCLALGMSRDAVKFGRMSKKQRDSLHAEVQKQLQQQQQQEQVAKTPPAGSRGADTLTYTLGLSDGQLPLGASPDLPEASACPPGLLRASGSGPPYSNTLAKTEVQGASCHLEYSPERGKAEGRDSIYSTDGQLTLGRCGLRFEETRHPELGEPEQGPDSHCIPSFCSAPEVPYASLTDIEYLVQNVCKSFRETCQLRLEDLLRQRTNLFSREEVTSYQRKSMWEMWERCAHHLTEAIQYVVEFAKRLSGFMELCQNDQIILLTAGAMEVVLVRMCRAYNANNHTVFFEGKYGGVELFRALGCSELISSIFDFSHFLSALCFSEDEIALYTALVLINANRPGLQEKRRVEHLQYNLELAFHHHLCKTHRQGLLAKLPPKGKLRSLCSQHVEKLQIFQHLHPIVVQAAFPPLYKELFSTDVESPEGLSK
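Stable Schneider cell line, Gal4 DNA-binding domain fused to ROR gamma, UAS-luciferase. Cmpd 1 hr RT → CuSO4 700 uM final → 20 hr RT → luciferase reagent 10 min → luminescence.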
Gal4-VP16 FLuc – counter-screen for ROR gamma inhibitors: Gal4-VP16 reporter; actives 3.5% (n = 310,000); Drosophila S2 Gal4-VP16 UAS-luciferase, luminescence, 20 h; Potency, µM (titrated, usually from 53.6 µM), without a hit: at the top dose activity, negative = inhibition, most hits filed as inhibitors; AID 2546;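 further: Gal4-VP16 expression switched on by copper sulfate through the metallothionein promoter; potency means the concentration at half of the fitted maximal effect; nearly all actives have a fitted effect of over 50% in size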
LDHA inh – LDHA (human) enzyme inhibition; purified LDHA, NADH/diaphorase-resazurin fluorescence; active compounds read low; actives 0.15% (n = 480,000); activity change, % (values are at about 110 or 230 µM); in the data active means activity change below about -30%; inconclusive means mostly about -25% to -30%;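 further: plate controls were DMSO wells for no effect and wells without enzyme for full effect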
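LDH5 2 nM; NADH 0.06 mM, pyruvate 0.2 mM; 200 mM Tris pH 7.4, EDTA, Tween-20; 5 min RT. Detection: diaphorase 0.133 mg/mL + resazurin 37 µM, fluorescence ex540/em590 at 0 and 20 min; normalized to enzyme-free and DMSO wells.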
DT40 TDP1 no CPT – qHTS for Inhibitors of human tyrosyl-DNA phosphodiesterase 1 (TDP1): qHTS in cells in absence of CPT | DT40 Tdp1-/- hTDP1 cells, no CPT, ATP luminescence, 48 h | Potency, µM (highest dose often 46.2 µM), for the others: at the top dose activity change, negative = growth inhibition, usual class: inhibitors | actives 15% (n = 420,000) | AID 686978, 2013; further: potency means the concentration at half of the fitted maximal effect; nearly all actives have a fitted effect of over 55% in size
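Stably hTDP1-transfected Tdp1-null chicken DT40 cells were treated with library compounds minus camptothecin and grown for at least 48 hr at 37 °C, after which cellular ATP was quantified by luminescence.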
* marks the source's active call; other numbers are inactive results; u = inconclusive; x = not tested or not shown; [ ] = dose if it differs, or a comment. Compounds with a hit are over-represented: about 18% of the library has one in this group of screens. Unless noted, the call rests on the fitted dose curve; in most records, active means well fitted curve in the direction sought with a large enough effect; inconclusive means small, poorly fitted or top-dose-only effect, or another doubt; inactive means no such curve, though single readings can be large; an effect the other way counts as inactive or inconclusive. Unless noted, on the % scale 0 is the no-effect control and ±100 the full control effect.

SMILES | TDP1 cell CPT | IL-1B inflam inh | RORgamma inh | Gal4-VP16 FLuc | LDHA inh | DT40 TDP1 no CPT
C[C@@H]1CCCCO[C@H](CN(C)C(=O)Nc2cccc3ccccc23)[C@@H](C)CN([C@H](C)CO)C(=O)c2cc(N(C)C)ccc2O1 | 15µM* | 6 | x | x | 4 | 9.2µM*
C=CCC1(CC=C)CCCN1C(=O)c1cc(COc2ccc(F)c(F)c2)on1 | 18µM* | -8 | 9% | u | -2 | u
CN(C)C(=O)CNc1ccn2nc(-c3cccc(OCCN4CCOCC4)c3)cc2n1 | 11% | -1 | x | x | -7 | -27%
S=C(NCc1ccccn1)Nc1ccc(Br)cc1Cl | 2% | -21 | 7.1µM* | u | -7 | -9%
COc1ccc(C(C)=NOC(=O)c2c(-c3ccccc3Cl)noc2C)cc1CN1CCOCC1 | u | u | x | x | -3 | 7.3µM*
O=C(Nc1cccc(C(F)(F)F)c1)C1C2C3CCC(C3)C12 (stereo unspecified) | x | x | x | x | 0 | x
O=C(NC12CC3CC(CC(C3)C1)C2)C12CC3CC(C1)CC(c1ccccc1)(C3)C2 | x | x | x | x | -2 | x
COC(=O)c1cc(OC)c(OC)cc1NC(=O)c1ccc(Br)o1 | -1% | u | x | x | -4 | -27%
Cc1ccc(CC(=O)NCc2ccc(F)cc2)cc1 | 4.1µM* | 0 | 19% | -21% | -3 | 4.6µM*
O=C(Nc1ccc(F)cc1)C(Cc1ccccc1)n1cccc1 (stereo unspecified) | u | -9 | 28% | -6% | -4 | u
CCCN(CC(=O)Nc1ccccc1C)C(=O)CCNC(=O)c1ccccc1Cl | 7% | -6 | x | x | -1 | 3%
COc1ccc(Cn2ccnc2SCC(=O)Nc2ccccc2)cc1 | -12% | 0 | 2% | 2% | 3 | -12%
Cc1[nH]c2ccccc2c1C(=O)COC(=O)c1cccc(S(=O)(=O)N2CCCCC2)c1 | 18µM* | 25 | 5% | -2% | -5 | u
CC(C)(C)OC(=O)N1CCC2(CC1)Oc1ccc(F)cc1C(=O)C21CC(c2ccccc2)=NO1 (stereo unspecified) | 23µM* | u | x | x | -3 | u
O=C(Nc1ccc(F)c(Cl)c1)c1cnc(N2CCCCC2)c2ccccc12 | x | x | x | x | 7 | x
CCCNC(=S)NC1CC2CCCC(C1)N2Cc1ccc(F)cc1 (stereo unspecified) | u | 1 | u | -2% | -2 | 18µM*
O=C(NCC(c1ccco1)N1CCc2ccccc21)c1ccccc1Br (stereo unspecified) | 21µM* | -7 | x | x | -1 | u
COc1ccc(-c2cc(-c3ccccc3)c(C#N)c(S(C)(=O)=O)n2)cc1 | u | -96* | u | -28% | -5 | u
COc1ccccc1CNC(=O)COc1ccccc1C(=O)c1cnn(-c2ccccc2)c1 | 23µM* | -7 | x | x | 0 | u
CC(Oc1cccc(Cl)c1)C(=O)Nc1ccccc1N1CCCC1 (stereo unspecified) | u | -10 | x | x | 5 | u
COC(=O)c1cccc(OC(=O)c2cccs2)c1 | x | x | x | x | 0 | x
Cc1nc2ccc(Cl)cc2cc1C(=O)NCCOc1ccc(F)cc1 | x | x | x | x | -11 | x
COc1ccc(CN2CCC(N3CCN(c4ccccc4OC)CC3)CC2)cc1OC | x | x | x | x | 11 | x
O=C1NC[C@@H](Cc2cccc3ccccc23)N(CC2CCCCC2)C1=O | u | u | 8% | -4% | 0 | u
Cc1sc2nc(C(C)C)nc(SCC(=O)N3c4ccccc4CC3C)c2c1C (stereo unspecified) | u | 25 | 8.9µM* | 18µM* | -3 | u
SMILES | TDP1 cell CPT | IL-1B inflam inh | RORgamma inh | Gal4-VP16 FLuc | LDHA inh | DT40 TDP1 no CPT
CNC(=O)c1cccc(OCc2coc(-c3cccc(F)c3)n2)c1 | x | x | x | x | 2 | x
O=C(Nc1ccc(NC(=O)c2sc3ccccc3c2Cl)cc1Cl)c1ccco1 | u | -7 | 10µM* | u | -3 | u
Fc1ccc(Nc2c(-c3c[nH]c4ccccc34)nc3ccccn23)cc1 | 16µM* | x | x | x | -4 | 21µM*
CCCCC(=O)N1C/C=C\C(c2ccc(OC)cc2)N(Cc2ccc(F)cc2)C(=O)C1 (stereo unspecified) | u | 12 | 13% | 2% | -1 | u
COn1c(=S)[nH]c2ccccc2c1=O | -5% | -19 | u | 2% | -11 | -2%
Cc1ccsc1CNC(=O)Cc1ccc(F)cc1 | x | x | x | x | -7 | x
CCC1=C(CC2NCCc3ccccc32)CC2c3cc(OC)c(OC)cc3CCN2C1 (stereo unspecified) | 1.2µM* | -92* | x | x | -3 | 1.6µM*
CCc1ccc(NC(=O)CSc2nc3c(c(=O)[nH]2)CN(Cc2ccc(Cl)cc2)CC3)cc1 | x | x | x | x | 11 | x
CCCN(CC(=O)Nc1ccccc1C)C(=O)CCCOc1ccc(Br)cc1 | u | 4 | x | x | 1 | 18µM*
Clc1cccc(Cc2c(-c3ccco3)nc3ccc(Cl)cn23)c1 | 21µM* | -59* | x | x | -5 | 23µM*
CCCOc1cccc(C2c3c(oc4ccccc4c3=O)C(=O)N2c2nncs2)c1 (stereo unspecified) | 15µM* | x | x | x | -8 | u
Cn1cnnc1SCC(=O)N1c2ccccc2-c2c(ssc2=S)C1(C)C | x | x | 0% | -8% | x | x
COc1ccc(C2=NN(C(=O)C(C)(C)C)C(c3ccc4nccnc4c3)C2)cc1 (stereo unspecified) | x | x | x | x | 1 | x
COc1ccccc1NC(=O)N(Cc1ccco1)Cc1cc2ccc(C)c(C)c2[nH]c1=O | 3.7µM* | 2 | 2% | -3% | -4 | 4.1µM*
COc1ccc2nc(C)c(C(=O)OCC(=O)NCC3CCCO3)cc2c1 (stereo unspecified) | x | x | x | x | 0 | x
O=C1CC(N2CCC(O)(c3ccc(Br)cc3)CC2)C(=O)N1c1ccc(Cl)cc1 (stereo unspecified) | u | 0 | u | u | -4 | 26µM*
CC(=O)N1CCN(c2nc3c(C)ccc(Cl)c3s2)CC1 | -1% | x | x | x | 1 | u
O=C(C1COc2ccccc2O1)N1CCN(c2ccc([N+](=O)[O-])cc2)CC1 (stereo unspecified) | u | -84* | x | x | -4 | 21µM*
COc1ccc(Br)cc1/C(C)=N/NC1=NCCN1 | 8.2µM* | -76* | u | 13µM* | -8 | 15µM*
CCCc1noc(CN2CCC(c3nc4ccccc4s3)CC2)n1 | x | x | x | x | -5 | x

Screening results deposited in PubChem BioAssay by National Center for Advancing Translational Sciences (NCATS).
